# Test results taken from PubChem BioAssay (Tox21).
# Results filed as inconclusive are left out. Entries that show only a call come without a potency. Activity calls are given as the source filed them. Calls come from the whole dose curve.
# Experiment: p53 small molecule agonists, cell-based qHTS assay with human liver microsomes (AID 1963577)
# Procedure, shortened: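 p53RE-bla reporter cells were pre-incubated 5 h at 37 C, then treated with compounds plus human liver microsomes (0.5 mg/mL final) and NADPH (0.5 mg/mL final) for 16 h at 37 C. Beta-lactamase activity was read by LiveBLAzer fluorescence after 2 h at room temperature.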
# Potency is the fitted concentration of half-maximal effect.
row,SMILES,Potency
1,Oc1c(Cl)cc(Cl)c(Cl)c1Cl,inactive
2,CCOC(=O)c1ccc(O)cc1,inactive
3,COc1ccc(OC)cc1,inactive
4,C=C(C)C(=O)OCCOC(=O)C(=C)C,inactive
5,Nc1ccc2c(O)cc(S(=O)(=O)O)cc2c1,inactive
6,CC(C)(C)[C@@H](O)[C@@H](Cc1ccc(Cl)cc1)n1cncn1,inactive
7,COc1ccc(O)cc1,inactive
8,CCCCOC(=O)c1ccc(N)cc1,inactive
9,COc1cc(NC(=O)CC(C)=O)c(OC)cc1Cl,inactive
10,NC(=O)c1cnccn1,inactive
11,Oc1ccc(Cc2ccccc2O)cc1,inactive
12,Nc1ccc(O)c(C(=O)O)c1,inactive
13,Oc1ccc(O)cc1,inactive
14,NNc1ccc(C(=O)O)cc1,inactive
15,CCCCCCCCC(=O)O,39.5 µM (active)
16,CCCCCCCCO,inactive
17,C#C[C@]1(O)CC[C@H]2[C@@H]3CCc4cc(OC)ccc4[C@H]3CC[C@@]21C,inactive

row,SMILES,Potency
1,OC[C@]1(O)OC[C@@H](O)[C@H](O)[C@@H]1O,inactive
2,CCCCCCC(C)O (stereo not drawn),inactive
3,c1ccc(Nc2ccccc2)cc1,inactive
4,CCO[Si](CCCNC(N)=O)(OCC)OCC,inactive
5,CC(=O)OCc1ccc2c(c1)OCO2,inactive
6,CC(CCO)CC(C)(C)C (stereo not drawn),inactive
7,CN(C)CCN(Cc1cccs1)c1ccccn1,inactive
8,C[C@H]1C[C@H]2[C@@H]3CCC4=CC(=O)C=C[C@]4(C)[C@@]3(F)[C@@H](O)C[C@]2(C)[C@@]1(O)C(=O)CO,inactive
9,Cc1ccc([N+](=O)[O-])cc1N,inactive
10,OCCOCCOCCO,inactive
11,Cc1cc(C2(c3cc(C)c(O)cc3C)OS(=O)(=O)c3ccccc32)c(C)cc1O,inactive
12,C=CCOC(=O)c1ccccc1C(=O)OCC=C,inactive
13,CCC(C)(O)CCCC(C)C (stereo not drawn),inactive
14,CCCCCCC(=O)O,inactive
15,O=C1CCc2ccccc2O1,inactive
16,NNCCc1ccccc1,inactive
